About 79,000 compounds went through this panel and 15% of them were active in at least one assay; those are over-represented in the sample as a whole. Calls of active or inactive are those of the source. No stated cut-off is given here; in the data, active means growth inhibition above about 70%; inactive means the rest.
Tests used:
[1] = NCI Yeast Anticancer Drug Screen. Data for the rad50 strain (AID 155);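 further: 0% = growth of vehicle-only cultures of the same strain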; settings: S. cerevisiae rad50 strain growth inhibition; at 50.0 µM; stronger effect = higher value
Outline: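 Vehicle-treated cultures provide the reference for the growth inhibition reported for compound-exposed, repair-deficient yeast.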

[2] = NCI Yeast Anticancer Drug Screen. Data for the mec2-1 strain (AID 157); settings: S. cerevisiae mec2-1 strain, at 50.0 µM, stronger effect = higher value
Outline: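 Growth inhibition is read against vehicle-treated controls after compound exposure of the mec2-1 yeast strain, which is defective in DNA damage repair or cell cycle control.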

[3] = NCI Yeast Anticancer Drug Screen. Data for the sgs1 mgt1 strain (AID 161);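 further: 0% = growth of cultures given vehicle only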; settings: S. cerevisiae sgs1 mgt1 strain, at 50.0 µM, stronger effect = higher value
Outline: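 Growth of a repair-deficient yeast mutant was monitored after compound treatment and expressed as inhibition relative to vehicle-treated cultures.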

[4] = NCI Yeast Anticancer Drug Screen. Data for the cln2 rad14 strain (AID 165);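 further: 0% = growth equal to vehicle treated cultures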; settings: S. cerevisiae cln2 rad14 strain, at 50.0 µM, stronger effect = higher value
Outline: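 Growth inhibition, relative to vehicle-treated controls, is the read-out. The test organism is a yeast strain with defined genetic alterations, cln2 rad14.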

[5] = NCI Yeast Anticancer Drug Screen. Data for the bub3 strain (AID 167); settings: S. cerevisiae bub3 mutant strain, at 50.0 µM, stronger effect = higher value
Outline: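 Mutant yeast screening strain plus compound; vehicle-treated cultures serve as the 0% inhibition reference.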

[6] = NCI Yeast Anticancer Drug Screen. Data for the mlh1 rad18 strain (AID 175); settings: S. cerevisiae mlh1 rad18 strain growth inhibition; at 50.0 µM; stronger effect = higher value
Outline: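 Cells of a genetically altered yeast strain, deficient in DNA damage repair, were treated with compound. Their growth was then compared with that of vehicle-treated cultures to give inhibition.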

| SMILES | growth inhibition [1] | growth inhibition [2] | growth inhibition [3] | growth inhibition [4] | growth inhibition [5] | growth inhibition [6] |
| --- | --- | --- | --- | --- | --- | --- |
| CCN(CC)CCN1C(=O)C2C3C=CC(C3)C2C1=O (configuration not stated) | -15.1% (inactive) | -15.4% (inactive) | 3.25% (inactive) | -14.9% (inactive) | -3.25% (inactive) | -14.9% (inactive) |
| CC[C@@H](C)[C@H]([C@H](CC(=O)N1CCC[C@@H]1[C@@H](OC)[C@H](C)C(=O)N[C@H](Cc1ccccc1)c1nccs1)OC)N(C)C(=O)[C@H](NC(=O)[C@@H](C(C)C)N(C)C)C(C)C | 6.95% (inactive) | -22.6% (inactive) | -2.2% (inactive) | 8.3% (inactive) | 20.3% (inactive) | 16.8% (inactive) |
| O=C(SCSC(=O)c1ccccc1)c1ccccc1 | -11.3% (inactive) | 10.9% (inactive) | -4.75% (inactive) | -18.5% (inactive) | 32.8% (inactive) | 2% (inactive) |
| CN(C)c1ccc(/C=N/NC(=O)c2cnc3ccccc3c2)cc1 | -7.05% (inactive) | -4.95% (inactive) | -11.3% (inactive) | -0.4% (inactive) | 8.1% (inactive) | 17.4% (inactive) |
| OC1CCCCC1[n+]1ccccc1 (configuration not stated) | -7.8% (inactive) | -0.6% (inactive) | -7.45% (inactive) | -24.1% (inactive) | -7.35% (inactive) | -0.55% (inactive) |
| COc1cc2c(cc1OC)C1=C(/C=C\C(C)=O)CCN1CC2 | -6.9% (inactive) | 20.9% (inactive) | -4.45% (inactive) | -8.65% (inactive) | 0.1% (inactive) | 5.55% (inactive) |
| NC(=NCC(O)c1ccccc1)Nc1ccccc1 (configuration not stated) | 0.75% (inactive) | -8.6% (inactive) | 15.1% (inactive) | 6.1% (inactive) | 18.1% (inactive) | 10.6% (inactive) |
| NC(=O)c1[nH]c(N=Nc2ccc(S(N)(=O)=O)cc2)nc1N | 28.6% (inactive) | 13.6% (inactive) | 15% (inactive) | -5.1% (inactive) | -15.7% (inactive) | 17.9% (inactive) |
| O=C(CBr)c1c2c(cc3c1CCCC3)CCCC2 | 1.75% (inactive) | -1.35% (inactive) | -2.05% (inactive) | -4.9% (inactive) | 33% (inactive) | -16.6% (inactive) |
| C[N+](C)(C)c1ccc2ccccc2n1 | -9.15% (inactive) | -1.6% (inactive) | -19.9% (inactive) | 1.15% (inactive) | -8.7% (inactive) | -2.7% (inactive) |
| COc1ccc(N=Nc2c(-c3ccccc3)nn(C(=O)CC(=O)Nc3ccc(OC)cc3)c2-c2ccccc2)cc1 | -17% (inactive) | -1.7% (inactive) | -0.8% (inactive) | -25.4% (inactive) | 11.7% (inactive) | -3.35% (inactive) |
| C1=CC(c2ccccc2)=C(c2ccccc2)C(c2ccccc2)C(c2ccccc2)=C1 (configuration not stated) | 18.2% (inactive) | 1.95% (inactive) | 13.2% (inactive) | 26.9% (inactive) | -1.05% (inactive) | 11.8% (inactive) |
| COc1ccc2c(c1)Sc1c(Cl)c3c(c(Cl)c1=N2)Sc1cc(OC)ccc1N=3 | 19.5% (inactive) | -4.75% (inactive) | 0.7% (inactive) | 21.7% (inactive) | -2.2% (inactive) | 13.9% (inactive) |
| N#CCc1nn(-c2ccccc2)c2ncn(N)c(=N)c12 | -8.45% (inactive) | -14.8% (inactive) | -9.6% (inactive) | -22.2% (inactive) | 6.2% (inactive) | -12.2% (inactive) |
| O=C(O)c1csc(C(=O)O)c1 | 8.5% (inactive) | -1.1% (inactive) | 9.05% (inactive) | 2.3% (inactive) | 12.4% (inactive) | 8.35% (inactive) |
| OCCCCCCCCCCCBr | 28.4% (inactive) | 4.05% (inactive) | -3.1% (inactive) | -27.1% (inactive) | 9.4% (inactive) | 17.1% (inactive) |
| O=C(O)c1nc(-c2ccc(S(=O)(=O)O)cc2)[nH]c1C(=O)O | -7.15% (inactive) | -0.25% (inactive) | 14% (inactive) | -24.8% (inactive) | -6.05% (inactive) | -3.6% (inactive) |
| Oc1ccc2c(c1)OCC(O)(c1ccccc1O)C2 (configuration not stated) | 23.8% (inactive) | -1.95% (inactive) | 6.3% (inactive) | 7.95% (inactive) | 23.2% (inactive) | 15.3% (inactive) |
| OCCN(/N=C\c1ccc2ccccc2c1)C1=NCCN1 | 15.3% (inactive) | 6.25% (inactive) | -22.1% (inactive) | -28.2% (inactive) | -2.5% (inactive) | 5.2% (inactive) |

| SMILES | growth inhibition [1] | growth inhibition [2] | growth inhibition [3] | growth inhibition [4] | growth inhibition [5] | growth inhibition [6] |
| --- | --- | --- | --- | --- | --- | --- |
| CC(=O)OC/C(C)=N\NS(=O)(=O)c1cc(Cl)c(Cl)cc1Cl | 15.1% (inactive) | 16.4% (inactive) | 15.8% (inactive) | 13.8% (inactive) | 6.8% (inactive) | 13.5% (inactive) |
| COc1cc(C)c(O)c(C)c1C | -1.9% (inactive) | -4.1% (inactive) | -6.55% (inactive) | -30.3% (inactive) | -13.1% (inactive) | 8.35% (inactive) |
| Cc1ccc(S(=O)(=O)N/N=C2/CC3CCC4CC2CC34)cc1 (configuration not stated) | -51% (inactive) | -0.6% (inactive) | -35.2% (inactive) | -25% (inactive) | 12.9% (inactive) | -10.1% (inactive) |
| CCCCCCCCCCCCCCCCCC(=O)OCC1OC(OC)C(NC(=O)N(CCCl)N=O)C(O)C1O (configuration not stated) | 16.3% (inactive) | -6.85% (inactive) | -4.8% (inactive) | 13.7% (inactive) | 21.4% (inactive) | 9.15% (inactive) |
| Cc1ccc(S(=O)(=O)N/N=C2/CC3CCC2C3)cc1 (configuration not stated) | 5% (inactive) | 1.3% (inactive) | -19.7% (inactive) | -9.4% (inactive) | 17.3% (inactive) | -15.3% (inactive) |
| Cc1ccc(C)c(NC(=O)NCc2ccc(Cl)cc2)c1 | -7.65% (inactive) | -41.2% (inactive) | -11.4% (inactive) | 13.2% (inactive) | -58.1% (inactive) | 10.2% (inactive) |
| CC1=CC(O)C(Br)C(C)(C)C12CCC(C)(Cl)C(Br)C2 (configuration not stated) | 90.1% (active) | 91% (active) | 89.8% (active) | 81.8% (active) | 89.9% (active) | 89.3% (active) |
| CCOc1c(CNC(=O)CCl)cc(N)cc1CNC(=O)CCl | 6.45% (inactive) | 3.4% (inactive) | -14% (inactive) | 10.8% (inactive) | 2.1% (inactive) | -10.3% (inactive) |
| CC(=O)O[C@]12CCCCCC1C1(O)C(O)CCC[C@H]12 (some centres not stated) | -29.4% (inactive) | -19.9% (inactive) | -54.8% (inactive) | 17.6% (inactive) | -26.1% (inactive) | -47.3% (inactive) |
| CNc1ncnc2[nH]ncc12 | 18.4% (inactive) | -0.85% (inactive) | 6.25% (inactive) | -18.2% (inactive) | -7.05% (inactive) | 1.35% (inactive) |
| O=C(O)CCC(NC(=O)c1ccc(Nc2nc3ccccc3nc2C(=O)O)cc1)C(=O)O (configuration not stated) | -2% (inactive) | -11.2% (inactive) | -6.15% (inactive) | 3% (inactive) | 0% (inactive) | 0.65% (inactive) |
| COCOc1ccc(-c2ccc(O)cc2)cc1 | 10.8% (inactive) | 9.95% (inactive) | 0% (inactive) | -47.2% (inactive) | 18.9% (inactive) | 5.15% (inactive) |
| COc1cc(C(=O)CBr)c(OC)cc1C | 10.9% (inactive) | -10.7% (inactive) | 38% (inactive) | 17% (inactive) | 2.15% (inactive) | 46.8% (inactive) |
| O=C(Nc1ncnc2c1ncn2C1CCC(CO)O1)c1ccccc1 (configuration not stated) | -1.35% (inactive) | 2.15% (inactive) | 3.7% (inactive) | 7.45% (inactive) | 14% (inactive) | 16.9% (inactive) |
| CCOC(=O)C(=O)Cc1cnccn1 | -25.2% (inactive) | -12.7% (inactive) | -11.8% (inactive) | -0.9% (inactive) | -17.8% (inactive) | -2.65% (inactive) |
| c1ccc(-c2nc3ccccc3nc2-c2ccc(-c3ccc(-c4nc5ccccc5nc4-c4ccccc4)cc3)cc2)cc1 | 16.1% (inactive) | 5.8% (inactive) | -13.8% (inactive) | 21.3% (inactive) | -0.4% (inactive) | 4.1% (inactive) |
| CCCCCCCCCCCCSSC(=S)OC(C)C | 46.7% (inactive) | 37.7% (inactive) | 45.5% (inactive) | 16.9% (inactive) | 43.6% (inactive) | 44.5% (inactive) |
| CC[C@@]12CCC(=S)N(CCSc3ccccc3)[C@@H]1c1c(n(S(=O)(=O)c3ccc(OC)cc3)c3ccccc13)CC2 | -38% (inactive) | -18.1% (inactive) | 0.3% (inactive) | -15.9% (inactive) | 0.7% (inactive) | -5.3% (inactive) |

Reference: PubChem BioAssay (NCI)
